{"source": "PubChem BioAssay AID2283123", "about": "(EPA ToxCast)", "note": "Records with an inconclusive call do not appear. Active and inactive are the calls of the source. How the source made its calls: active means hit-call score of the fitted dose curve at least 0.9, where 1 is the maximum; inconclusive means response in the unintended direction; inactive means score below 0.9."}
{"target": "rat CYP2E1, Cyp2e1 (gene 25086) (UniProt P05182)", "sequence (P05182 whole entry, looked up)": "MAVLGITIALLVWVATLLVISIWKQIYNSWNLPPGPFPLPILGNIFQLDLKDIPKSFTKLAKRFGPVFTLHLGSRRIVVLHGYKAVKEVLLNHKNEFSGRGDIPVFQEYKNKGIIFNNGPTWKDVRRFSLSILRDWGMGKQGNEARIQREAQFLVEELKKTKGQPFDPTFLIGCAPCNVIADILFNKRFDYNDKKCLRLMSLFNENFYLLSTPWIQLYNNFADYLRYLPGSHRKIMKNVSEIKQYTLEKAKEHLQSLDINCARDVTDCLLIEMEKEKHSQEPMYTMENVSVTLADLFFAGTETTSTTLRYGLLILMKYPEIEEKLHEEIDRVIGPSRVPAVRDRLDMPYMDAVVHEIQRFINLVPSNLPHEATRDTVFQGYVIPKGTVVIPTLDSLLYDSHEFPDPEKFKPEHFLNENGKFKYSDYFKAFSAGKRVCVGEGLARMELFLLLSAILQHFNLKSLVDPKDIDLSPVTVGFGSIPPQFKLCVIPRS", "test": "NVS_ADME_rCYP2E1: NovaScreen (NVS) CYP450-related Enzyme Activity (ADME) Assay for rat CYP2E1", "procedure": "NVS_ADME_rCYP2E1 is a biochemical, single-readout assay that uses extracted gene-proteins in a cell-free assay. Measurements were taken 1 hour after chemical dosing in a 96-well plate.NVS_ADME_rCYP2E1 is one of one assay component(s) measured or calculated from the NVS_ADME_rCYP2E1 assay. It is designed to make measurements of enzyme activity, a form of enzyme reporter, as detected with fluorescence intensity signals by Fluorescence technology.Data from the assay component NVS_ADME_rCYP2E1 was analyzed into 1 assay endpoint. This assay endpoint, NVS_ADME_rCYP2E1, was analyzed in the positive analysis fitting direction relative to Acetonitrile as the negative control and baseline of activity. Using a type of enzyme reporter, loss-of-signal activity can be used to understand changes in the enzymatic activity as they relate to the gene Cyp2e1. Furthermore, this assay endpoint can be referred to as a primary readout, because this assay has produced multiple assay endpoints where this one serves a enzymatic activity function. To generalize the intended target to other relatable targets, this assay endpoint is annotated to the cyp intended target family, where the subfamily is xenobiotic metabolism.\nBinding assays used specific radioligands (tritiated, iodinated) with non-radioactive competitive displacement ligands in agonist or antagonist protocols (as indicated) and various reference compounds and inhibitors to titrate specific binding to receptors and transporters. Most enzyme assays (CYPs, kinases, phosphatases, proteases, HDACs) used recombinant protein and specific substrates (fluorescence mostly, some colorimetric and radioactive) and inhibitors, followed by a biochemical separation of substrate and product. All assays for the biochemical HTS were initially run in duplicate at a single concentration (10 uM for CYP450 assays and 25 uM for all others). Assay-chemical combinations meeting a pre-defined threshold (e.g., 30% inhibition and other criteria defined below) were then run in singleton concentration-response format with maximum concentration of 20 uM for CYPs and 50 uM for all others. Each assay was run with positive and negative controls, and concurrent controls on every plate. The follow-up (secondary) screen tested active chemical-pairs in concentration series, as well as a few additional assays not tested in the primary screen, some selected negative inactives, and several cases re-run in the concentration series for confirmatory purposes."}
{"smiles": "CC(C1CC1)C(O)(Cn1cncn1)c1ccc(Cl)cc1", "note": "(stereo not given)", "outcome": "inactive"}
{"smiles": "S=C1NCCN1", "outcome": "inactive"}
{"smiles": "C[Si](Cn1cncn1)(c1ccc(F)cc1)c1ccc(F)cc1", "AC50": "10 µM (active)"}
{"smiles": "COP(=S)(OC)SCn1nnc2ccccc2c1=O", "outcome": "inactive"}
{"smiles": "N#Cc1c[nH]cc1-c1cccc2c1OC(F)(F)O2", "AC50": "0.254 µM (active)"}
{"smiles": "COc1nn(CSP(=S)(OC)OC)c(=O)s1", "outcome": "inactive"}
{"smiles": "CCCN(CCOc1c(Cl)cc(Cl)cc1Cl)C(=O)n1ccnc1", "AC50": "2.54 µM (active)"}
{"smiles": "CCOP(=S)(OCC)Oc1ccc2c(C)c(Cl)c(=O)oc2c1", "outcome": "inactive"}
{"smiles": "COP(=S)(OC)Oc1ccc([N+](=O)[O-])c(C)c1", "outcome": "inactive"}
{"smiles": "CNC(=S)S", "outcome": "inactive"}
